PubChem BioAssay (NCI)
The panel holds about 83,000 compounds, 20% with a hit somewhere; the sample as a whole holds those more often.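 Growth was measured after 48 h exposure to one concentration of compound in 96-well plates. Values under 10 count as active.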 A number with no mark means an inactive call. Calls of active or inactive are those of the source.

How the values were obtained:
Assay in all cases: NCI-60 one-dose screen, 48 h (100 = growth as untreated, 0 = no growth, -100 = all killed)
Conditions in all cases: 10 µM unless noted
DU-145 prostate = system: DU-145 prostate
K-562 leukemia = system: K-562 leukemia
MALME-3M melanoma = system: MALME-3M melanoma
MDA-MB-231 breast = system: MDA-MB-231 breast
RXF 393 renal = system: RXF 393 renal
SF-268 CNS = system: SF-268 CNS
SF-295 CNS = system: SF-295 CNS
SF-539 CNS = system: SF-539 CNS
UACC-257 melanoma = system: UACC-257 melanoma
M14 melanoma = system: M14 melanoma
HCT-15 colon = system: HCT-15 colon
HT29 colon = system: HT29 colon
SNB-75 CNS = system: SNB-75 CNS
SNB-19 CNS = system: SNB-19 CNS
U251 CNS = system: U251 CNS
PC-3 prostate = system: PC-3 prostate
SK-MEL-5 melanoma = system: SK-MEL-5 melanoma
UACC-62 melanoma = system: UACC-62 melanoma
LOX IMVI melanoma = system: LOX IMVI melanoma
SK-MEL-28 melanoma = system: SK-MEL-28 melanoma

| Compound | growth (DU-145 prostate) | growth (K-562 leukemia) | growth (MALME-3M melanoma) | growth (MDA-MB-231 breast) | growth (RXF 393 renal) | growth (SF-268 CNS) | growth (SF-295 CNS) | growth (SF-539 CNS) | growth (UACC-257 melanoma) | growth (M14 melanoma) | growth (HCT-15 colon) | growth (HT29 colon) | growth (SNB-75 CNS) | growth (SNB-19 CNS) | growth (U251 CNS) | growth (PC-3 prostate) | growth (SK-MEL-5 melanoma) | growth (UACC-62 melanoma) | growth (LOX IMVI melanoma) | growth (SK-MEL-28 melanoma) |
| --- | --- | --- | --- | --- | --- | --- | --- | --- | --- | --- | --- | --- | --- | --- | --- | --- | --- | --- | --- | --- |
| N=c1c2c(=N)n3c(nc2nc2n1-c1ccccc1Sc1ccccc1-2)sc1cc(Cl)ccc13 | 32.4% | 34.9% | 12.7% | 32.1% | 26.5% | 38.3% | 12.8% | 55.4% | -5.42% (active) | 28.8% | 15.7% | 26.4% | 53.4% | 30.7% | 9.17% (active) | 19.4% | -12.8% (active) | 13.8% | 13.5% | 25% |
| CCN(CC)CCCC(C)Nc1ccc2cc(OC)ccc2n1 (centres undefined) | 99.9% | 131% | 114% | 104% | 112% | 91.2% | 97.4% | 100% | 94.7% | 99.3% | 103% | 106% | 89.8% | 106% | 97.9% | 95.4% | 107% | 108% | 102% | 108% |
| O=C(NCc1ccc2c(c1)OCO2)NCC1CCCC(CNC(=O)NCc2ccc3c(c2)OCO3)C1 (centres undefined) | 108% | 95.3% | 108% | 96.4% | 106% | 97.7% | 101% | 103% | 104% | 109% | 99.2% | 110% | 97.3% | 87.7% | 103% | 102% | 102% | 95.8% | 97.9% | 114% |
| COc1cc(N2C(=O)[C@H](c3ccccc3)C2c2ccc(SC)cc2)cc(OC)c1OC (some centres undefined) | 6.14% (active) | 5.06% (active) | 63.3% | 28% | -4.2% (active) | 25.3% | -6.29% (active) | 8.41% (active) | 33.3% | 5.09% (active) | 1.35% (active) | -9.59% (active) | 69.4% | 30.8% | 7.35% (active) | 17.7% | -20.7% (active) | 7.64% (active) | 13.4% | 60.9% |
| COc1cc(/C=C2\C(=O)N(c3c(Cl)cccc3Cl)c3ccccc32)cc(OC)c1OCCCCCCn1c2ccccc2c(=O)c2ccccc21 | 104% | 98.8% | 106% | 100% | 106% | 87.6% | 99% | 93.8% | 111% | 93.8% | 108% | 103% | 73.6% | 98.4% | 103% | 87.1% | 96.1% | 93.3% | 98.4% | 99% |
| CC[C@]12C=CCN3CC[C@@]4(c5ccc(OC)cc5N(C)[C@H]4[C@@](O)(C(=O)OC)[C@@H]1OC(=O)CCCN1CCOCC1)[C@@H]32 | 106% | 100% | 110% | 115% | 114% | 98.6% | 104% | 106% | 104% | 103% | 110% | 110% | 91.5% | 101% | 101% | 105% | 103% | 97.6% | 110% | 109% |
| COc1ccc(C/C(C)=C(\c2ccc(O)cc2)c2ccc(OCCN3CCCC3)cc2)cc1 | 104% | 85.5% | 94.1% | 104% | 136% | 107% | 102% | 99.9% | 99.1% | 95.2% | 102% | 88.4% | 94.2% | 103% | 106% | 96.8% | 111% | 102% | 98.3% | 97% |
| CN1CCN(Cc2ccc(NC(=O)c3cncc(C#Cc4cncc5ncccc45)c3)cc2C(F)(F)F)CC1 | 34.4% | -8.35% (active) | -14.4% (active) | 5.93% (active) | 8.21% (active) | 33.7% | 32.9% | -31.8% (active) | 6.41% (active) | -51.1% (active) | 19.7% | -4.72% (active) | 13.6% | 46.7% | 38.8% | 23% | 19.1% | 5.7% (active) | -85.7% (active) | 12.4% |
| Cc1[nH]c(/C=C/C(=O)c2ccc(C(F)(F)F)c(F)c2)c(C)c1C(=O)NCC(C)C | 101% | 101% | 96.6% | 99.4% | 93.8% | 95.8% | 90.9% | 96% | 99.2% | 104% | 93.8% | 102% | 89.4% | 92.2% | 100% | 103% | 99.8% | 96.6% | 90.5% | 106% |
| CN(C)c1ccc(C(=NO)c2ccc(N(C)C)cc2)cc1 | 56% | 17% | 29.8% | 63.5% | 33.5% | 50.6% | 3.86% (active) | 33.7% | 41.4% | 17.4% | 24.4% | 5.39% (active) | 53.6% | 46.3% | 28.1% | 58% | 14.5% | 28.1% | 43.1% | 56.3% |
| CCn1cc(C(=O)NN=C2CCCCCC2)c(=O)c2ccc(C)nc21 | 89.2% | 72% | 97.1% | 87.1% | 100% | 84% | 77.7% | 100% | 87.8% | 103% | 86.2% | 99.7% | 76.2% | 88.5% | 94.6% | 82.7% | 87.1% | 73.2% | 95% | 93.8% |
| CCCCCCCCn1ccc2cc(NC(=O)Cn3cc(CN4CCN(CC)CC4)nn3)ccc21 | 90.6% | 3.41% (active) | -11.1% (active) | 45.8% | 67.7% | 76.7% | 13.7% | 82.7% | 79.4% | -64.3% (active) | 22.5% | -26.4% (active) | 87.5% | 61.4% | 5.79% (active) | 82.6% | 78.1% | -78.2% (active) | -74.5% (active) | 80.5% |
| Cn1ncc2ccc(-c3nc(-c4ccccc4)[nH]c3-c3n[nH]c(=O)n3C3CC3)cc21 | 106% | 101% | 95.6% | 98% | 106% | 102% | 101% | 97.6% | 94.9% | 88.4% | 100% | 87.1% | 81.2% | 95.9% | 100% | 77.9% | 98.8% | 100% | 97.2% | 102% |
| CC(C)c1ccc(-n2c(=S)[nH]c3sc4c(c3c2=O)CCC(=O)C4)cc1 | 104% | 56.7% | 88.7% | 68.3% | 48.9% | 28.7% | 21.1% | 23.3% | 75.3% | 60.4% | 45.9% | 109% | 41.6% | 26.4% | 11.8% | 7.63% (active) | 27.9% | 24.5% |  | 75.7% |
| O=C1/C=C/[C@@H](O)[C@@H]2C[C@@H](O)C[C@H]2/C=C/CCC[C@H](CCOCc2ccccc2)O1 | 12.6% | 10.2% | -24.6% (active) | -71.5% (active) | -2.06% (active) | 13.1% | -18.3% (active) | 26.2% | 20.4% | 9.22% (active) | 8.84% (active) | -23.2% (active) | 33.2% | 33.1% | 18.4% | 16.5% | -88.3% (active) | 6.3% (active) | -59.7% (active) | -2.95% (active) |
